In PubChem BioAssay (NCI) one finds growth data, which are given here for 14 molecules.

“And” between values parts separate entries of the source, which are not always exact repeats. Equal entries are not always repeated. Compounds without any hit were thinned out: in the full panel of roughly 83,000, 20% have a hit.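 How to read the values: 0–100, growth inhibition (40 = 60% inhibited); 0, no net growth; -100 to 0, cell death (-40 = 40% of starting cells died; -100 = all dead).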 The source made the active and inactive calls. How the source made its calls: active means growth percent below 10; inactive means the rest.

The assay relates to UACC-62 melanoma. Nature of the assay: NCI-60 one-dose screen, 48 h (100 = growth as untreated, 0 = no growth, -100 = all killed). Conditions: 10 µM unless noted.
As for `O=C(Cc1nc2ccc(C(=O)c3ccccc3)cc2[nH]c1=O)C(=O)Nc1ccccc1[N+](=O)[O-]`, the growth was 30.2% [100 µM] (inactive) and -20.2% [100 µM] (active).

As to `COc1ccc2cc(CN3CCC(C4CCNCC4)CC3)ccc2c1`, the growth is -93.1% [100 µM] (active) and -100% [100 µM] (active). The value for `COc1ccc(C)cc1NC(=S)C#N` was 74.4% [100 µM] (inactive) and 31.4% [100 µM] (inactive); that for `COc1ccc(OC)c(N(CN2C(=O)CCC2C(=O)O)C(C)=O)c1` (centres undefined) was 80.4% [100 µM] (inactive) and 103% [100 µM] (inactive); that for `CC(=O)c1ccc(NC(=O)/C(CC(=O)/C=C/c2ccccc2)=N/NC(N)=S)cc1` was 91.1% [100 µM] (inactive) and 43.7% [100 µM] (inactive). Regarding `O=C(Nc1cccc(NC(=O)C(=O)C2CCC3=C(Sc4ccccc4N3)C2=O)n1)C(=O)C1CCC2=C(Sc3ccccc3N2)C1=O` (centres undefined), the growth is 50.7% [100 µM] (inactive) and -46.3% [100 µM] (active). For the molecule `CCOc1cc2c(cc1O)C=C[C@@H]1[C@@H]2CC[C@]2(C)[C@@H](O)CC[C@@H]12`, the growth was -65.7% [100 µM] (active) and -100% [100 µM] (active).

As to `Cc1cc(S(=O)(=O)O)c(NC(=O)c2oc3cc(O)ccc3c(=O)c2C)cc1Cl`, the growth was 85.1% [100 µM] (inactive) and 89.4% [100 µM] (inactive).

Take `CC1OC(Oc2c(-c3cc(O)c(O)c(O)c3)oc3cc(O)cc(O)c3c2=O)C(O)C(O)C1O` (centres undefined): the growth was 59.6% [100 µM] (inactive) and -60.3% [100 µM] (active).

Regarding `CC1=C2NCN(C)N=C2C(C#N)(C#N)C1(C#N)C#N`, the growth is -78.8% [100 µM] (active) and -94.8% [100 µM] (active). As for `CCCCCCCCCC(=O)CC(=O)c1c(O)cc(O)cc1O`, the growth was -97.6% [75 µM] (active) and -88.4% [75 µM] (active). Turning to `CC1CC(=O)N(N(C)C)C2(C#N)C(=O)N=C(N)C12C#N` (centres undefined), the growth was -84.2% [100 µM] (active) and -92.9% [100 µM] (active). In the case of `Cc1ccc(/C=N/Nc2nc3ccccc3s2)s1`, the growth is 45% [100 µM] (inactive) and 40.5% [100 µM] (inactive). The value for `Cc1ccc(NC(=O)/C(=N\NC(N)=O)c2c(O)c3ccccc3[nH]c2=O)cc1` was 87% [100 µM] (inactive) and 83% [100 µM] (inactive).
